# High-throughput results: PubChem, several laboratories
# PG9 Ab binder: PG9 antibody binding by small molecule | TR-FRET gp120-PG9 antibody binding | inhibition, % at 6.7 µM | hit rate 0.43% among 360,000; in the data active means inhibition above about 8.5%
# Rev-erbA mod: Rev-erb alpha (human) modulation | Rev-erbα–FITC-DNA binding, fluorescence polarization, 90 min | P20393 | activity, % at 10 µM | hit rate 0.79% among 370,000;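 active means activity above about 14%, limit read from the data; passing the limit was not always enough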;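 further: 0% = DMSO wells with 35 nM protein and 100% = DMSO wells with 750 nM protein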
# Target sequence (P20393 whole entry, looked up): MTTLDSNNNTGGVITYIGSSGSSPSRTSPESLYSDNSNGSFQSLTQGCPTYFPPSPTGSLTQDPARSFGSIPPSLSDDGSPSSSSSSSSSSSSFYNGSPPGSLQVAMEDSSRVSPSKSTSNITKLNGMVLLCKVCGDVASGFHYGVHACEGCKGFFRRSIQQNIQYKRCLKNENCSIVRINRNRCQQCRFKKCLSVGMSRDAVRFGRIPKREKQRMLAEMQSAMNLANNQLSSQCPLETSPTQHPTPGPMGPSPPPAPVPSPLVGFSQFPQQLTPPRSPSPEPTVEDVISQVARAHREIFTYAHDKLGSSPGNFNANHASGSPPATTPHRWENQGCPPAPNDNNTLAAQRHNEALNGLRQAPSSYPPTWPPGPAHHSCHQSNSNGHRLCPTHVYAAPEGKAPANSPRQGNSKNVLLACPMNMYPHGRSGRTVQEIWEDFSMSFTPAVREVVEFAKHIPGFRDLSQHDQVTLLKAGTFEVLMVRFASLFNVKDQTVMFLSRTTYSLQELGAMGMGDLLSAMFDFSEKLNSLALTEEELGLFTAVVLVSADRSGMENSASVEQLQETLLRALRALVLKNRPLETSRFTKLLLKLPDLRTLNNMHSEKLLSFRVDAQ
# PP5 inh: inhibitors of human protein phosphatase 5 (PP5) | P53041 | purified PP5c, OMFP substrate fluorescence | inhibition, % at 6.7 µM | hit rate 0.18% among 320,000 | AID 1987;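 active means inhibition above the campaign's mean inhibition across all tested compounds plus 3 SD, cut at about 9.5% in these data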;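 further: 0% = DMSO only and 100% = 100 µM cantharidin control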
# KLK7 zymogen act: activators of human kallikrein-7 zymogen; P49862; purified proKLK7, EDANS-DABCYL substrate fluorescence; 100% is mature enzyme control, 0% vehicle; activation, % at 7 µM; hit rate 0.9% among 370,000; AID 652039;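 active means activation above the mean of all tested compounds plus 3 SD, computed per campaign excluding outliers beyond control limits, cut at about 13% in these data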
# JMJD2C inh: inhibitors of human GASC-1 (JMJD2C) demethylase; GST-JMJD2C(1-420) H3K9me3 demethylation, DELFIA europium; inhibition, % at 2.35 µM; AID 2099; hit rate 0.069% among 330,000; Q9H3R0;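 active means more than half of a compound's replicate wells show inhibition beyond 50%, single wells judged on their own value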;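 further: signal counts dimethyl H3K9 product captured on neutravidin plate; 0% = median of DMSO wells and 100% = 0.3 times that DMSO median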
# PP1 inh: blocks human PP1-alpha phosphatase, a PP5 counter-screen; purified PP1alpha, OMFP fluorescence; P62136; inhibition, % at 6.7 µM; hit rate 0.9% among 320,000;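 active means inhibition above the mean inhibition of all tested compounds plus 3 SD, computed separately for each screening campaign, cut at about 15% in these data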
# Rev-erbA confirm: confirmation of modulators of human Rev-erb alpha DNA binding | AID 1259319 | shares compounds with Rev-erbA mod | activation, % at 25 µM | hit rate 61% among 3,000 | Rev-erb alpha FITC-DNA binding, fluorescence polarization, 90 min;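 active means activation at or above a set limit, or at least 3 SD above the negative control mean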;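 further: 0% = 35 nM protein with DMSO and 100% = 750 nM protein high control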
# RORg counter: RORgamma DNA-binding activity, dose-response counter-screen; shares compounds with Rev-erbA mod; purified RORgamma protein-FITC-DNA binding, fluorescence polarization; IC50, µM; hit rate 8% among 910;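 active means Compounds whose fitted half-maximal concentration for disrupting protein-DNA binding is below 10 micromolar; the record names Rev-erb in its text, so the target is in doubt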
# * hit, by the source's call; i = inactive; · = no result shown. A selection: hits, their analogues and other compounds. The true share with any hit is near 2.8%.
SMILES,PG9 Ab binder,Rev-erbA mod,PP5 inh,KLK7 zymogen act,JMJD2C inh,PP1 inh,Rev-erbA confirm,others
Cn1c(N)c(C(=O)CSc2nn(-c3ccc(F)cc3)c(=S)s2)c(=O)n(C)c1=O,-1,42*,1,0,-5,0,42*,RORg counter=>40
CC1CCN(c2nc3ccccn3c(=O)c2C=O)CC1,-2,0,0,0,-2,3,·,
COc1cccc(Nc2nc(-c3ccccc3O)nc3ccccc23)c1,1,155*,2,5,-20,-1,96*,RORg counter=>40
CCN(CC)C(=O)c1ncn2c1C(=O)NC[C@@H]2C,0,0,·,0,·,·,·,
Cc1c(CCOC(=O)C23CC4CC(CC(C)(C4)C2)C3)sc[n+]1Cc1ccccc1,2,0,0,1,121,2,·,
N#Cc1nc(-c2ccc(OCc3ccc(Cl)cc3)cc2)oc1N1CCC(C(N)=O)CC1,0,-8,1,1,-2,3,·,
CCOC(=O)Nc1ccc2c(c1)[C@]1(CC(=O)N(CC(C)C)C1c1ccccc1)C(=O)N2C (some centres undefined),·,-5,·,-1,·,·,·,
Cn1c(=O)c2cc(NC(=S)NCc3ccccc3F)ccc2n1Cc1ccc(F)cc1,-2,-6,·,-3,·,·,·,
N#Cc1cnn2c1nc(N1CCCCC1)c1ccccc12,-2,32*,3,0,-11,2,3,
CC(C=NN=C1C(=O)Nc2ccccc21)=Cc1ccccc1,-2,-3,·,0,·,·,·,
COc1ccc(Cl)cc1NC(=O)c1cnc2sccn2c1=O,1,33*,1,0,-1,0,32*,
CCCCn1c(=O)[nH]c(=O)c2c1nc(-c1cc(Cl)c(OC)c(OC)c1)n2C,-3,15*,1,0,52*,2,3,
CCn1c(O)c(N=NC(=O)c2ccc(CSc3nncn3C)cc2)c2ccccc21,-4,1,1,1,2,0,·,
COC(=O)c1cc2c(c3c4cc(OC)ccc4n(C(=O)c4ccccc4)c13)C(=O)N(Cc1ccco1)C2,-1,0,·,0,·,·,·,
CN(C)c1ccc(/C=C(/C#N)C(=O)NCc2ccccc2)o1,-28,33*,6,0,14,1,11,
COCCNC(=S)N(C)[C@H]1C[C@H]2c3[nH]c4c(-c5ccccc5)cccc4c3CCN2C[C@H]1[C@H](C)O,-3,-4,·,1,·,·,·,
COC(=O)Cc1nnn2c1CC(OC)c1ccccc1-2 (centres undefined),-1,0,·,0,·,·,·,
COc1ccc(-c2cc3c(=O)n(CC(=O)NCCCc4ccccc4)ncn3n2)cc1,-1,9,0,0,-4,-5,·,
Cc1ccccc1OCC(=O)Nc1sc(C(=O)Nc2cccc(C)c2C)c(C)c1C#N,·,54*,-1,·,-26,-2,23*,
Cc1ccc2cc(CN(c3cccc(C)c3C)S(=O)(=O)c3ccccc3)c(=O)[nH]c2c1,-3,20*,3,1,-9,-4,-2,
CCN(CC)S(=O)(=O)c1ccc(N2CCCCC2)c(NC(=O)C2CSC3(C)CCC(=O)N23)c1 (centres undefined),0,31*,·,0,·,·,47*,RORg counter=>40
O=S(=O)(Nc1c(S(=O)(=O)c2ccccc2)c2nc3ccccc3nc2n1C1CCCCC1)c1ccccc1,5,4,2,-2,8,8,·,
O=C(NCCCO)c1ccc2nc(-c3ccco3)c(-c3ccco3)nc2c1,-1,0,·,9,·,·,·,
C=C1C[C@@]23CCC4[C@@](C)(CCC[C@@]4(C)C(=O)O)C2CC[C@]1(O)C3 (some centres undefined),0,13*,0,0,0,-4,4,
CCOC(=O)c1c(NC(=O)CN2C(=O)NC3(CCCCCC3)C2=O)sc(C)c1-c1ccc(C)cc1,-2,25*,1,1,-1,-1,17*,
SMILES,PG9 Ab binder,Rev-erbA mod,PP5 inh,KLK7 zymogen act,JMJD2C inh,PP1 inh,Rev-erbA confirm,others
CC(C)CN1C(=O)C[C@@]2(C(=O)N(C)c3ccc(NS(=O)(=O)C4CCCCC4)cc32)C1c1ccccc1 (some centres undefined),·,7,·,0,·,·,·,
S=C(Nc1ccc(Cl)c(Cl)c1)Nc1nnc(-c2ccncc2)s1,·,-24,·,·,·,·,·,
COC(=O)Cn1c(=NC(=O)c2nc3ccccc3s2)sc2cc(S(C)(=O)=O)ccc21,-2,78*,-1,0,-7,0,59*,RORg counter=1*
COc1cc(C(=O)Nc2sc3c(c2C(=O)NCc2ccco2)CCCC3)cc(OC)c1OC,-1,27*,3,0,2,2,3,
C#CCOCCOCCOCCNc1nc(N2CCOCC2)nc(N2CCN(C(=O)CCCCCCCCCCNC(=O)[C@H](CO)n3cc(CCCCCN)nn3)CC2)n1,0,-2,0,0,·,4,·,
COc1cc(/C=N/NC(=O)c2cc(-c3cccn3C)n[nH]2)cc(OC)c1OC,1,-1,2,0,1,-1,·,
COC(=O)c1sc2nc(-c3ccccc3)c3c(c2c1N)CCCC3,2,69*,1,0,-5,9,39*,RORg counter=>40
Cc1cn2c(N)c(C=C3C=C(Cl)C(=O)C(Cl)=C3)c(=O)nc2s1,1,26*,·,0,-15,·,12,
CCc1cc2c(=O)[nH]c(Cc3ccc(Cl)cc3)nc2s1,4,19*,-2,0,5,0,18*,
CCOC(=O)c1sc2nc(C)[nH]c(=S)c2c1C,4,62*,·,0,19,·,19*,
CCN1C(=O)/C(=C/C=C2/SCCN2C)SC1=S,-8,78*,7,0,16,4,148*,RORg counter=i
C[C@@H]1C=CCCO[C@]12C(=O)N(Cc1ccc(Br)cc1)c1cccc(Br)c12,-1,12,·,1,·,·,·,
CCCC1CCC2(CC1)CCC2OC(=S)Nc1ccccc1OC (centres undefined),·,8,·,·,·,·,·,
N#CC(C#N)=C1C=C2C=C(N3CCOCC3)CCC2CC1 (centres undefined),-4,305*,·,5,-6,·,111*,RORg counter=>40
N#Cc1ccc(-c2cccnc2)nc1SCC(=O)c1ccccc1,-2,23*,2,0,-6,4,30*,
